The nature of test [1]: NCI Yeast Anticancer Drug Screen. Data for the rad50 strain (AID 155).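 Also: 0% = growth of vehicle-only cultures of the same strain.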 The following applies: S. cerevisiae rad50 strain growth inhibition, active compounds read high. The procedure, abridged: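 Yeast carrying a defined DNA repair defect were exposed to test compounds, and growth was compared with vehicle-treated controls to give percent inhibition.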
Test [2] can be described thus: NCI Yeast Anticancer Drug Screen. Data for the mec2-1 strain (AID 157). The note with it: S. cerevisiae mec2-1 strain, active compounds read high. Put shortly:
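Test agents were screened against the mec2-1 yeast strain, with defined DNA repair or cell cycle alteration. Growth was scored as inhibition against vehicle-only controls.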

Test [3] in a line: NCI Yeast Anticancer Drug Screen. Data for the sgs1 mgt1 strain (AID 161).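 Also: 0% = growth of cultures given vehicle only.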 The note with it: S. cerevisiae sgs1 mgt1 strain, active compounds read high. Put shortly: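 Read-out: growth inhibition vs vehicle controls. Cells: mutant yeast strain deficient in DNA damage repair.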
Test [4] can be described thus: NCI Yeast Anticancer Drug Screen. Data for the cln2 rad14 strain (AID 165).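 Also: 0% = growth equal to vehicle treated cultures.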 The note with it: S. cerevisiae cln2 rad14 strain, active compounds read high. Put shortly: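 Growth of compound-exposed yeast (cln2 rad14 genotype) measured and expressed as inhibition relative to vehicle.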
Test [5] is described as follows: NCI Yeast Anticancer Drug Screen. Data for the bub3 strain (AID 167). The following applies: S. cerevisiae bub3 mutant strain, active compounds read high. Put shortly:
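Compounds were applied to a genetically altered yeast strain carrying a cell-cycle control defect. Growth inhibition was scored against vehicle-treated controls.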

Test [6] in a line: NCI Yeast Anticancer Drug Screen. Data for the mlh1 rad18 strain (AID 175). The following applies: S. cerevisiae mlh1 rad18 strain growth inhibition, active compounds read high. Put shortly: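 In this whole-cell yeast screen, a strain with altered DNA damage repair is challenged with compound, and its growth is measured against matched vehicle-treated controls.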
[7] abbreviates: at 5.0 µM (retest, dose inferred, filed as 0.5).
The mark [8] stands for this setting: at 50.0 µM (retest, dose inferred, filed as 5.0).

The panel holds about 79,000 compounds, 15% with a hit somewhere; the sample as a whole holds those more often. Unmarked numbers belong to inactive results. Calls of active or inactive are those of the source. Rule as the data show it: active = growth inhibition above about 70%; inactive = the rest.

With `CC(C)c1ccc(C(=O)OC2CCCCC2)cc1`, the growth inhibition in test [1] (setting [7]) was 7%; in test [1] (setting [8]) it was 97% (active); in test [1] (at 50.0 µM), 73.3% (active); in test [2] (setting [7]), 8%; in test [2] (setting [8]), 100% (active); in test [2] (at 50.0 µM) it was 9.4%. Besides, the growth inhibition is 7% in test [3] (setting [7]); 96% (active) in test [3] (setting [8]); 46% in test [3] (at 50.0 µM); 4% in test [4] (setting [7]); 98% (active) in test [4] (setting [8]); 58.1% in test [4] (at 50.0 µM). Also, the growth inhibition in test [5] (setting [7]) is 1%; in test [5] (setting [8]) it was 100% (active); in test [5] (at 50.0 µM) it was 88.7% (active); in test [6] (setting [7]), 2%; in test [6] (setting [8]), 96% (active); in test [6] (at 50.0 µM) it was 62.2%.
In the case of `CN(C)CC1CCC/C(=C\c2ccc(Cl)cc2)C1=O` (stereo not given), the growth inhibition was -15% in test [1] (setting [7]); 99% (active) in test [1] (setting [8]); 80.5% (active) in test [1] (at 50.0 µM); -25% in test [2] (setting [7]); 99% (active) in test [2] (setting [8]); 86.8% (active) in test [2] (at 50.0 µM). For the same compound, the growth inhibition in test [3] (setting [7]) is -28%; in test [3] (setting [8]), 99% (active); in test [3] (at 50.0 µM), 92.5% (active); in test [4] (setting [7]) it was -25%; in test [4] (setting [8]), 99% (active); in test [4] (at 50.0 µM) it was 87% (active). Moreover, the growth inhibition in test [5] (setting [7]) was -38%; in test [5] (setting [8]), 99% (active); in test [5] (at 50.0 µM), 91.4% (active); in test [6] (setting [7]), -14%; in test [6] (setting [8]), 99% (active); in test [6] (at 50.0 µM) it was 91.3% (active).
With `Oc1ccc(-c2ccccc2)cc1Br`, the growth inhibition in test [1] (setting [7]) was 14%; in test [1] (setting [8]) it was 99% (active); in test [1] (at 50.0 µM) it was 99.4% (active); in test [2] (setting [7]), 3%; in test [2] (setting [8]) it was 100% (active); in test [2] (at 50.0 µM), 99.7% (active). The growth inhibition in test [3] (setting [7]) is 1%; in test [3] (setting [8]) it was 99% (active); in test [3] (at 50.0 µM), 99.5% (active); in test [4] (setting [7]), -9%; in test [4] (setting [8]), 99% (active); in test [4] (at 50.0 µM), 98.5% (active). For the same compound, the growth inhibition in test [5] (setting [7]) was -3%; in test [5] (setting [8]), 99% (active); in test [5] (at 50.0 µM), 99.5% (active); in test [6] (setting [7]) it was 9%; in test [6] (setting [8]), 99% (active); in test [6] (at 50.0 µM) it was 99.5% (active).
Turning to `CCCCCC(=O)/C=C/c1ccc(C)cc1`, the growth inhibition in test [1] (setting [7]) is -155%; in test [1] (setting [8]), -162%; in test [1] (at 50.0 µM), 82.6% (active); in test [2] (setting [7]) it was -47%; in test [2] (setting [8]), -59%; in test [2] (at 50.0 µM), 56.9%. The growth inhibition was -60% in test [3] (setting [7]); -65% in test [3] (setting [8]); 83% (active) in test [3] (at 50.0 µM); -59% in test [4] (setting [7]); -80% in test [4] (setting [8]); 75% (active) in test [4] (at 50.0 µM). Further, the growth inhibition was -59% in test [5] (setting [7]); -57% in test [5] (setting [8]); 61.8% in test [5] (at 50.0 µM); -123% in test [6] (setting [7]); -131% in test [6] (setting [8]); 81.7% (active) in test [6] (at 50.0 µM).
In the case of `OC(c1cc2ccccc2o1)c1cc2ccccc2s1` (stereo not given), the growth inhibition is -4% in test [1] (setting [7]); 95% (active) in test [1] (setting [8]); 44.2% in test [1] (at 50.0 µM); -11% in test [2] (setting [7]); 94% (active) in test [2] (setting [8]); 75.2% (active) in test [2] (at 50.0 µM). The growth inhibition in test [3] (setting [7]) is 2%; in test [3] (setting [8]), 46%; in test [3] (at 50.0 µM), 70.4% (active); in test [4] (setting [7]), -12%; in test [4] (setting [8]) it was 97% (active); in test [4] (at 50.0 µM), 61.6%. Also, the growth inhibition in test [5] (setting [7]) was -6%; in test [5] (setting [8]), 93% (active); in test [5] (at 50.0 µM), 78.7% (active); in test [6] (setting [7]) it was 16%; in test [6] (setting [8]) it was 94% (active); in test [6] (at 50.0 µM), 43%.
On to `CCCCCC=C(c1cc(Br)cc(C(=O)O)c1O)c1cc(Br)cc(C(=O)O)c1O`, for which the growth inhibition in test [1] (setting [7]) is 2%; in test [1] (setting [8]), 91% (active); in test [1] (at 50.0 µM) it was 89.2% (active); in test [2] (setting [7]), 0%; in test [2] (setting [8]), 95% (active); in test [2] (at 50.0 µM), 85.8% (active). In addition, the growth inhibition in test [3] (setting [7]) is 0%; in test [3] (setting [8]), 95% (active); in test [3] (at 50.0 µM), 82.8% (active); in test [4] (setting [7]), 2%; in test [4] (setting [8]), 94% (active); in test [4] (at 50.0 µM) it was 67.1%. The growth inhibition in test [5] (setting [7]) is 0%; in test [5] (setting [8]), 94% (active); in test [5] (at 50.0 µM), 69%; in test [6] (setting [7]) it was 4%; in test [6] (setting [8]), 94% (active); in test [6] (at 50.0 µM), 88.9% (active).
Regarding `Clc1ccc(N=Cc2c3ccccc3cc3ccccc23)c(Cl)c1`, the growth inhibition in test [1] (setting [7]) is 0%; in test [1] (setting [8]) it was -3%; in test [1] (at 50.0 µM) it was 79.7% (active); in test [2] (setting [7]), 3%; in test [2] (setting [8]), 2%; in test [2] (at 50.0 µM), 85.4% (active). Also, the growth inhibition in test [3] (setting [7]) is -5%; in test [3] (setting [8]) it was 5%; in test [3] (at 50.0 µM) it was 87.4% (active); in test [4] (setting [7]), 15%; in test [4] (setting [8]), 22%; in test [4] (at 50.0 µM), 31%. The growth inhibition was 2% in test [5] (setting [7]); 29% in test [5] (setting [8]); 79.5% (active) in test [5] (at 50.0 µM); -7% in test [6] (setting [7]); 44% in test [6] (setting [8]); 77.5% (active) in test [6] (at 50.0 µM).
`O=C1c2c(O)ccc(O)c2C(=O)c2c(O)ccc(O)c21`: the growth inhibition was -23% in test [1] (setting [7]); 22% in test [1] (setting [8]); 21.4% in test [1] (at 50.0 µM); 1% in test [2] (setting [7]); -12% in test [2] (setting [8]); 18.2% in test [2] (at 50.0 µM). Also, the growth inhibition in test [3] (setting [7]) is -12%; in test [3] (setting [8]), 10%; in test [3] (at 50.0 µM), 12.3%; in test [4] (setting [7]) it was -10%; in test [4] (setting [8]) it was -2%; in test [4] (at 50.0 µM) it was 41%. For the same compound, the growth inhibition is -14% in test [5] (setting [7]); 8% in test [5] (setting [8]); 16.5% in test [5] (at 50.0 µM); 8% in test [6] (setting [7]); -2% in test [6] (setting [8]); 4.25% in test [6] (at 50.0 µM).
With `COC(=O)[C@@H]1c2cc3c(c(O)c2[C@@H](OC2OC(C)C(OC)C(C)(OC)C2OC)C[C@]1(C)O)C(=O)c1c(O)cc2c(c1C3=O)O[C@H]1O[C@]2(C)[C@H](O)[C@@H](N(C)C)[C@@H]1O` (stereo not given in full), the growth inhibition is 61% in test [1] (setting [7]); 98% (active) in test [1] (setting [8]); 90.8% (active) in test [1] (at 50.0 µM); 45% in test [2] (setting [7]); 99% (active) in test [2] (setting [8]); 93% (active) in test [2] (at 50.0 µM). Moreover, the growth inhibition in test [3] (setting [7]) is 35%; in test [3] (setting [8]), 99% (active); in test [3] (at 50.0 µM) it was 92.3% (active); in test [4] (setting [7]) it was 33%; in test [4] (setting [8]), 98% (active); in test [4] (at 50.0 µM), 90.6% (active). Besides, the growth inhibition in test [5] (setting [7]) is 60%; in test [5] (setting [8]), 99% (active); in test [5] (at 50.0 µM), 91.2% (active); in test [6] (setting [7]) it was 79% (active); in test [6] (setting [8]), 98% (active); in test [6] (at 50.0 µM), 89.8% (active).
As for `CN(C)c1cccc(F)c1C(=O)NC(=O)Nc1ccc(Cl)cc1`, the growth inhibition in test [1] (setting [7]) was 2%; in test [1] (setting [8]), 3%; in test [1] (at 50.0 µM), 79.7% (active); in test [2] (setting [7]), 1%; in test [2] (setting [8]), 4%; in test [2] (at 50.0 µM), 75.7% (active). For the same compound, the growth inhibition in test [3] (setting [7]) was 0%; in test [3] (setting [8]), 7%; in test [3] (at 50.0 µM), 85.9% (active); in test [4] (setting [7]), 51%; in test [4] (setting [8]) it was -2%; in test [4] (at 50.0 µM), 72% (active). In addition, the growth inhibition in test [5] (setting [7]) is 1%; in test [5] (setting [8]), 11%; in test [5] (at 50.0 µM), 83% (active); in test [6] (setting [7]), 17%; in test [6] (setting [8]) it was -2%; in test [6] (at 50.0 µM), 91.5% (active).

For the origin of these results see PubChem BioAssay (NCI).
